# High-throughput results deposited in PubChem BioAssay by National Center for Advancing Translational Sciences (NCATS).
# Sampled rows, rich in hits. Any-hit rate of the full collection: about 19%.
# IL-1B inflam inh – blocks inflammasome-driven IL-1 beta release; THP-1 LPS/ATP IL-1B secretion, AlphaLISA, 16 h; hits give low values; activity change, % at 57.5 µM; hit rate 4.7% among 360,000; in the data active = activity change below about -50%; inconclusive = mostly about -30% to -49%; note: % is set by controls: 0 for no effect and ±100 for the full control effect
#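 THP-1 cells pretreated 1 hr with compounds (up to 57.5 uM final), then stimulated with LPS (250 ng/mL final) plus ATP (1.25 mM final); secreted IL-1B measured by AlphaLISA after 16 hr, decreased signal indicating inhibition.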
# TDP1 cell CPT – growth inhibition of DT40 Tdp1-/-;hTDP1 cells with camptothecin (screen for TDP1 inhibitors); chicken DT40 Tdp1-/-;hTDP1 cells + 20 nM CPT, ATP luminescence, 48 h; AID 686979; Potency, µM (titrated, usually from 46.2 µM), inactives show at the highest dose activity change, negative = growth inhibition, actives largely listed as inhibitors; hit rate 12% among 420,000; note: potency is the fitted concentration of half-maximal effect; % is set by controls: 0 for no effect and ±100 for the full control effect; nearly all actives have a fitted effect of over 55% in size
#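 Chicken DT40 Tdp1-/- cells stably complemented with human TDP1 were seeded at 400 cells/well in medium containing 20 nM camptothecin, exposed to pin-transferred compounds, and grown at 37 °C for at least 48 hr. Viability was read as ATP luminescence.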
# S-ASM inh – inhibitors of human secretory acid sphingomyelinase; P17405; placental ASM, HMU-PC fluorogenic substrate, 60 min; Potency, µM (highest dose often 57.5 µM), for inactives: top-dose activity change, negative = inhibition, usual class: inhibitors; hit rate 0.006% among 340,000; note: potency is the fitted concentration of half-maximal effect
# Target sequence (P17405 47-631 limits assumed): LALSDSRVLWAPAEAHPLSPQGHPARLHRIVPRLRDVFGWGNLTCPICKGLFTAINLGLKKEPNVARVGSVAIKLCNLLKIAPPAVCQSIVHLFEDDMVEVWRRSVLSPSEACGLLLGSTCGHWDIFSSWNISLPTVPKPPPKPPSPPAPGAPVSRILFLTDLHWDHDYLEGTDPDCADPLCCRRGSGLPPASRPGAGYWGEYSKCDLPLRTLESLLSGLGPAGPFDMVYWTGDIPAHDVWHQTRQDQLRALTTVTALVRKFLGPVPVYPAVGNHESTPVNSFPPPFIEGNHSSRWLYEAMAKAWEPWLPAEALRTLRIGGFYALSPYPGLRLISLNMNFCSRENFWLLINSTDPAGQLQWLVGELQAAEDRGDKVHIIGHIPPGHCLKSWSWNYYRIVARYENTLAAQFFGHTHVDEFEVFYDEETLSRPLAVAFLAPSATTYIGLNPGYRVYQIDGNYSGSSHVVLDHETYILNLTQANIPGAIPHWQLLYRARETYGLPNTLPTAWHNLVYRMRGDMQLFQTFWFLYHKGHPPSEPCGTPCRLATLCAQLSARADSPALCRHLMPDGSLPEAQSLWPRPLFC
#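 Human placenta-derived ASM enzyme was preincubated with compound for 10 minutes at room temperature, then given fluorogenic substrate HMU-PC0 (9 uM final) for 60 minutes at 37 °C; a pH 10 stop preceded fluorescence reading at Ex 386/Em 447 nm.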
# TDP1 cell noCPT – qHTS for Inhibitors of human tyrosyl-DNA phosphodiesterase 1 (TDP1): qHTS in cells in absence of CPT. AID 686978, 2013. Potency, µM (series often up to 46.2 µM), for the others: at the highest dose activity change, negative = growth inhibition, most hits filed as inhibitors. DT40 Tdp1-/- hTDP1 cells, no CPT, ATP luminescence, 48 h. hit rate 15% among 420,000; note: potency is the fitted concentration of half-maximal effect; % is set by controls: 0 for no effect and ±100 for the full control effect; nearly all actives have a fitted effect of over 55% in size
#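 A cellular qHTS used chicken DT40 cells lacking endogenous Tdp1 but carrying stably transfected human TDP1. Compounds were applied without camptothecin, and cell growth kinetics were judged by ATP-dependent luminescence after ≥48 hr.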
# TGFb inhibitor – inhibitors of TGF-b signaling | HepG2 CAGA-GFP TGF-b/SMAD3 reporter, GFP fluorescence, 18 h; TGF-beta stimulated, 500 pg/mL final | hit rate 1.2% among 410,000 | Potency, µM (highest dose often 46.1 µM), for the others: at the top dose activity, negative = inhibition, most hits filed as inhibitors; note: potency is the fitted concentration of half-maximal effect; % is set by controls: 0 for no effect and ±100 for the full control effect; nearly all actives have a fitted effect of over 65% in size
#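 HEPG2 CAGA-GFP reporter cells (1000/well, DMEM with 1% FBS) received compounds, then recombinant TGF-beta at 500 pg/mL final for 18 hours at 37 degrees C. Per-cell GFP summed per well was normalised to unstimulated and stimulated DMSO controls before curve fitting.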
# HepG2 viability – HepG2 cytotoxicity, counter-screen for TGF-b inhibitors; HepG2 CAGA-GFP viability, ATP luminescence, 18 h; hit rate 0.76% among 410,000; Potency, µM (top dose mostly 46.1 µM), for the others: top-dose activity change, negative = cytotoxicity, usual class: cytotoxic; note: potency is the fitted concentration of half-maximal effect
#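 HepG2 CAGA-GFP cells (1000/well, DMEM with 1% FBS) received compound, then TGF-beta at 500 pg/mL final, and were incubated 18 hours at 37 degrees C. Viability was read by CellTiter-Glo luminescence. Media-only wells were set as complete cell-killing and DMSO as no toxicity.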
# * = called active by the depositor; ? = inconclusive; nt = not tested or not shown; [ ] = another dose, or the depositor's remark. Unless noted, calls come from the whole dose curve; as a rule, active = well fitted curve in the direction sought with a large enough effect; inconclusive = small, poorly fitted or top-dose-only effect, or another doubt; inactive = no such curve, though single readings can be large; an effect the other way counts as inactive or inconclusive.
SMILES,IL-1B inflam inh,TDP1 cell CPT,S-ASM inh,TDP1 cell noCPT,TGFb inhibitor,HepG2 viability
COC(=O)[C@H]1C[C@H](OC(=O)NC2CC2)[C@@]2(O)CN(S(=O)(=O)c3ccc(C)cc3)CC2[C@H]1C(=O)OC (stereo not given in full),-12.9,-18.7%,nt,-4.8%,-14.7%,-19.4%
CC(=O)c1ccc(OCCCC(=O)Nc2ccc(Cl)c(S(=O)(=O)N3CCOCC3)c2)cc1,28.7,16.4µM*,-5.9%,20.6µM*,?,-5.5%
Cc1nc2ccccc2c(=O)n1NS(C)(=O)=O,-2.7,10.0%,0.7%,-0.2%,-6.8%,7.9%
C/C=C/Cn1c(SCCCc2ccccc2)nc2c1c(=O)[nH]c(=O)n2C,36.2,?,?,?,-24.8%,-24.8%
C1=NN(c2ccccc2)C=NN1c1ccccc1,9.2,-25.2%,0.8%,?,-7.8%,2.2%
COc1ccc(CNC(=O)c2ccc(NC(=O)N3CCSc4ncccc43)cc2)cc1,nt,?,nt,?,0.0%,-7.1%
CC1(C(=O)Nc2cnc3ccccc3c2)CCN1Cc1ccc(-c2ccccc2)o1 (stereo not given),-22.1,?,nt,16.4µM*,?,-25.7%
Cc1ccc(C(=O)NNC(=S)NC(=O)COc2ccccc2)cc1,33.0,14.6µM*,-1.4%,6.51µM*,?,-16.0%
Cc1csc(NC(=O)C2CCN(S(=O)(=O)c3ccccc3F)CC2)n1,11.9,?,-1.5%,25.9µM*,?,-13.1%
O=C(Nc1cccc(C(F)(F)F)c1)Nc1nnc([C@@H]2C[C@H](O)[C@@H](CO)O2)s1,-9.3,18.4µM*,nt,?,-0.6%,-84.8%
COc1ccc(CNC(=O)CN(Cc2ccc(Cl)cc2)S(=O)(=O)c2ccccc2)cc1,?,?,-7.9%,?,?,-54.2%
COc1ccc(/C=C/C(=O)C(C)(C)C)cc1OC,?,-5.2%,4.3%,?,-7.4%,-4.0%
Fc1cccc(/C=N/Nc2nncc3ccccc23)c1,-5.9,?,-2.8%,?,-6.0%,-39.1%
COc1cccc(CNC(=O)c2cc(C3CC3)nc3c2cnn3C(C)C)c1,-52.9*,?,-3.9%,?,-0.2%,-23.3%
O=C1CSC(c2cn(-c3ccccc3)nc2-c2ccccc2)N1Cc1ccco1 (stereo not given),-23.7,?,-0.6%,18.4µM*,?,1.4%
CSc1ccc(CN(C)CC(=O)NCCc2ccccc2)cc1,-11.3,-0.8%,-0.5%,-22.2%,-3.3%,-13.9%
Fc1cccc(-c2cc3nc(-c4ccccc4)cc(N4CCC5(CC4)OCCO5)n3n2)c1,-14.3,?,382.5%,23.1µM*,8.7%,-0.4%
COc1ccccc1CNC(=O)CCn1c(=O)c2ccccc2n(CC(=O)Nc2cc(Cl)ccc2C)c1=O,nt,-28.0%,nt,?,2.2%,4.6%
CCN(CC)c1ccc(N=Cc2ccc([N+](=O)[O-])o2)cc1,-66.8*,5.8µM*,6.5%,10.3µM*,-29.5%,-76.6%
Cc1ccc(OCCC(=O)N(Cc2ccccc2)c2c(N)n(Cc3ccccc3)c(=O)[nH]c2=O)cc1,-7.9,?,-0.4%,20.6µM*,-16.6%,-26.1%
COc1ccc(N2CCN(CC(O)COc3ccc4c(c3)CCC4)CC2)cc1 (stereo not given),?,18.4µM*,-2.5%,23.1µM*,-10.2%,-26.5%
CN(CC(=O)Nc1ccc(F)cc1)C(=O)COc1ccc(C(=O)c2ccccc2)cc1,-18.3,?,-5.8%,20.6µM*,0.0%,-27.3%
Cc1ccc2nc(N/N=C\c3ccc([N+](=O)[O-])o3)nc(-c3ccccc3)c2c1,-59.4*,23.1µM*,-26.1%,?,-4.8%,-5.1%
CC(C)c1ccc(NC(=O)c2ccc(NS(C)(=O)=O)cc2)cc1,-9.6,2.91µM*,-8.3%,4.61µM*,-1.8%,-2.5%
O=C(C[n+]1cccc2cc(Cl)ccc21)c1ccc2c(c1)CCCC2,nt,-23.8%,nt,-4.8%,4.3%,-21.3%
SMILES,IL-1B inflam inh,TDP1 cell CPT,S-ASM inh,TDP1 cell noCPT,TGFb inhibitor,HepG2 viability
CCN1CCCC1CNC(=O)c1cnn(-c2ncc(C)c(-c3ccc(F)cc3)n2)c1C(C)C (stereo not given),nt,-2.7%[9.04 µM],nt,-16.1%,nt,nt
CC(=O)COc1ccc2c(-c3ccccc3)cc(=O)oc2c1C,-0.6,-0.1%,2.7%,?,18.7%,-23.7%
COc1ccc(-c2cc(C(F)(F)F)n3nc(C(=O)OC(C)C)cc3n2)cc1,nt,23.1µM*,nt,16.4µM*,47.6%,2.2%
C[C@@H]1CN([C@@H](C)CO)C(=O)c2cc(NC(=O)c3ccccc3)ccc2O[C@@H](C)CCCCO[C@@H]1CN(C)Cc1ccc(C(F)(F)F)cc1,?,9.2µM*,nt,7.31µM*,-11.7%,-30.1%
COc1ccc(-c2cc(C(F)(F)F)n3nc(C(=O)O)cc3n2)cc1OC,-2.8,3.8%,11.1%,-20.7%,17.9%,-4.2%
C=CCNc1nc2cc(-c3cccc(Cl)c3)sc2c(=O)n1C,79.1,13µM*,nt,16.4µM*,17.0%,-9.1%
CC(=O)Nc1nonc1-c1nnc(SCc2ccc(F)cc2)n1C,nt,-20.9%,nt,?,2.5%,-5.8%
CN(C)S(=O)(=O)c1cc(NC(=O)CNCc2ccccc2)ccc1Cl,11.0,-27.8%,-0.2%,?,7.4%,-3.7%
Cc1ccc(C(=O)NC2CC(=O)N(c3ccc4c(c3)OCCO4)C2)cc1[N+](=O)[O-] (stereo not given),-9.6,?,-4.2%,?,-21.0%,-10.7%
COc1cc(S(=O)(=O)Nc2ccc(C)cc2)ccc1N=Cc1c(C)[nH]n(-c2ccc(C)cc2)c1=O,-6.8,-23.1%,-22.9%,13µM*,20.0%,-10.1%
COc1cc(CNC(C)C)ccc1OCC(=O)Nc1cccc2ccccc12,-20.1,25.9µM*,-1.9%,18.4µM*,5.4%,-7.1%
O=C(COC(=O)C1=COCCO1)Nc1ccc([N+](=O)[O-])cc1C(F)(F)F,14.6,-16.9%,-1.8%,5.3%,-8.5%,-64.7%
COc1cccc(CN2CCCC(C(=O)c3ccc4c(c3)OCO4)C2)c1O (stereo not given),-23.9,-14.5%,1.5%,-0.1%,-25.3%,-30.2%
Cc1cccc(Nc2nc(N)c([N+](=O)[O-])c(N3CC(C)CC(C)C3)n2)c1 (stereo not given),-101.4*,?,-24.4%,18.4µM*,?,11.2µM*
O=C(NCc1ccccc1)C(c1cccc2ccccc12)n1c(=O)c(-c2ccccc2)nc2ccccc21 (stereo not given),-4.0,13µM*,nt,?,nt,nt
